Data published in PubChem BioAssay (Tox21).
Results filed as inconclusive are left out. Where a call stands in place of a potency, no number is given. Unmarked numbers belong to inactive results. Calls of active or inactive are those of the source. Unless noted, calls follow the shape of the dose curve; as a rule, active = well fitted curve in the direction sought with a large enough effect in the repeat runs; inconclusive = weak or mixed curves; inactive = no such curve, though single readings can be large; an effect the other way counts as inactive or inconclusive.

Key:
[1] = molecular target: Retinoic acid receptor RXR-alpha (Homo sapiens) (UniProt P19793); assay: qHTS assay to identify small molecule agonists of the RXR signaling pathway (AID 1159527; calls by dose curve; also: nearly all actives have a fitted effect of over 35% in size; also: potency is read from the fitted curve at half-maximal effect)
Procedure, shortened: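 Compounds in DMSO were added to RXR-alpha-UAS-bla HEK 293T cells kept in 2% charcoal-stripped serum, and incubated 16 hr at 37 C with 5% CO2. Reporter signal came from a 2 hr B/G FRET substrate step.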

[2] = qHTS assay to identify small molecule agonists of the constitutive androstane receptor (CAR) signaling pathway - cell viability counter screen (AID 1224836); also: nearly all actives have a fitted effect of over 45% in size; also: potency is read from the fitted curve at half-maximal effect
Procedure, shortened: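 Double-stable HepG2 hepatoma cells (hCAR plus CYP2B6-2.2kb) are treated for 23 h at 37 C with test compounds in 15-point concentration series. PK11195 at 0.75 uM final is co-added. Cell viability is quantified by CellTiter-Fluor.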

[3] = qHTS assay to identify small molecule antagonists of the constitutive androstane receptor (CAR) signaling pathway - cell viability counter screen (AID 1224837); also: nearly all actives have a fitted effect of over 45% in size; also: potency is read from the fitted curve at half-maximal effect
Procedure, shortened: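 In quantitative HTS format, compounds at 15 concentrations were applied to HepG2 cells double-transfected with hCAR and CYP2B6-2.2kb under 50 nM CITCO stimulation; live-cell protease activity was read after 23 hr via CellTiter-Fluor.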

[4] = qHTS RealTime-Glo MT Cell Viability Assay in HepG2 cells - 24 hour (AID 1224867); also: nearly all actives have a fitted effect of over 50% in size
Procedure, shortened: (§1)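 HepG2 suspension premixed with RealTime-Glo reagents is plated at 600 cells per well and left 5 h at 37 C/5% CO2. Compounds in DMSO then go in, and bioluminescence reflecting viable cell number is recorded over 40 h.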

[5] = qHTS RealTime-Glo MT Cell Viability Assay in HEK293 cells - 32 hour (AID 1224868); also: nearly all actives have a fitted effect of over 50% in size; also: potency is read from the fitted curve at half-maximal effect
Procedure, shortened: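 Reads taken at 0, 8, 16, 24, 32 and 40 h from the same wells. HEK293 cells (600/well) carried RealTime-Glo reagents from seeding, with compound added after a 5 h settle at 37 C.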

[6] = A CellTox Green Cytotoxicity Assay to monitor cytotoxicity in HepG2 cells - 24 hour (AID 1224878); also: nearly all actives have a fitted effect of over 45% in size; also: potency is read from the fitted curve at half-maximal effect
Procedure, shortened: (§2)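 Fluorescent DNA-binding dye, 600 HepG2 cells/well, 5 h preincubation then compound in DMSO; same plates read at 0–40 h, 37 C.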

[7] = A CellTox Green Cytotoxicity Assay to monitor cytotoxicity in HepG2 cells - 40 hour (AID 1224879); also: nearly all actives have a fitted effect of over 40% in size; also: potency is read from the fitted curve at half-maximal effect
Procedure, shortened: as §2

[8] = A CellTox Green Cytotoxicity Assay to monitor cytotoxicity in HEK293 cells - 8 hour (AID 1224884); also: nearly all actives have a fitted effect of over 35% in size; also: potency is read from the fitted curve at half-maximal effect
Procedure, shortened: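 Homogeneous no-lysis format: HEK293 cell suspension mixed with CellTox Green reagent, seeded, incubated 5 h at 37 C/5% CO2, then dosed by pintool with compound in DMSO.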

[9] = qHTS RealTime-Glo MT Cell Viability Assay in HepG2 cells - 16 hour (AID 1224885); also: nearly all actives have a fitted effect of over 50% in size
Procedure, shortened: as §1

[10] = qHTS assay to identify small molecule agonists of the sonic hedgehog signaling (Shh) pathway - cell viability counter screen (AID 1259366); also: nearly all actives have a fitted effect of over 50% in size; also: potency is read from the fitted curve at half-maximal effect
Procedure, shortened: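 Compounds in DMSO were pin-transferred onto 3T3 Gli1-Luc cells that had settled 4hr; plates then stood 24hr at 37C and 5% CO2. One hour before the end, CellTiter-Fluor was added and fluorescence recorded.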

[11] = qHTS assay to identify small molecule antagonists of the sonic hedgehog signaling (Shh) pathway - cell viability counter screen (AID 1259367); also: nearly all actives have a fitted effect of over 55% in size; also: potency is read from the fitted curve at half-maximal effect
Procedure, shortened: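 Tox21 library chemicals were tested on a Gli1-Luc NIH/3T3 clone (2,000 cells/well) stimulated by conditioned medium; viability was quantified as fluorescence from CellTiter-Fluor reagent added at 23 hr.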

[12] = qHTS assay to identify small molecule agonists of the estrogen receptor alpha (ER-alpha) signaling pathway in the presence of an antagonist - cell viability counter screen (AID 1259386);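 also: cells exposed to compounds for 22 h at 37 °C before the viability read; nearly all actives have a fitted effect of over 30% in size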; also: potency is read from the fitted curve at half-maximal effect
Procedure, shortened: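 Steps: 5-day stripped-FBS culture; seed and incubate 24hr; add ICI-182,780 (10.0nM final); pin 15-point compound titration; incubate 22hr at 37C; add CellTiter-Fluor at 21hr; read fluorescence.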

[13] = qHTS assay to identify small molecule antagonists of the TGF-beta/Smad signaling pathway - cell viability counter screen (AID 1346824); also: nearly all actives have a fitted effect of over 50% in size; also: potency is read from the fitted curve at half-maximal effect
Procedure, shortened: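 SBE-bla HEK 293T cells, incubated overnight, then compound plus 0.25 ng/mL TGF-beta1 (stock added) for 5 hr at 37 C. Viability was read in the same wells by CellTiter-Glo luminescence after 30 min at room temperature.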

[14] = qHTS assay to identify small molecule agonists of the TGF-beta/Smad signaling pathway - cell viability counter screen (AID 1346829); also: top concentration of the series differs between compounds; nearly all actives have a fitted effect of over 45% in size
Procedure, shortened: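 Same-well cytotoxicity: CellTiter-Glo added after the 2 hr room-temperature beta-lactamase substrate step, luminescence measured 30 min later; cells had 5 hr of compound at 37 C.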

[15] = molecular target: Nuclear receptor subfamily 1 group I member 2 (Homo sapiens) (UniProt O75469); assay: Human pregnane X receptor (PXR) small molecule agonists, qHTS assay (AID 1346982); also: nearly all actives have a fitted effect of over 35% in size; also: potency is read from the fitted curve at half-maximal effect
Procedure, shortened: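 After plating in 5% charcoal-stripped FBS and a 5 hr rest, PXR-Luc HepG2 cells received compounds in DMSO. Following 24 hr at 37 C, ONE-Glo was added and light output read.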

[16] = molecular target: Cytochrome P450 2C19 (Homo sapiens) (UniProt P33261); assay: Cytochrome P450 Family 2 Subfamily C Member 19 (CYP2C19) small molecule antagonists: luciferase reporter qHTS assay (AID 1671197); also: nearly all actives have a fitted effect of over 65% in size; also: potency is read from the fitted curve at half-maximal effect
Procedure, shortened: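 Quantitative high-throughput screen of the Tox21 library using CYP2C19 with proluciferin substrate. Reaction: NADPH regeneration, 37C, 1 h, after 10 min compound preincubation at room temperature. Readout: luminescence.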

[17] = molecular target: Cytochrome P450 2C9 (Homo sapiens) (UniProt P11712); assay: Cytochrome P450 Family 2 Subfamily C Member 9 (CYP2C9) small molecule antagonists: luciferase reporter qHTS assay (AID 1671198); also: nearly all actives have a fitted effect of over 50% in size; also: potency is read from the fitted curve at half-maximal effect
Procedure, shortened: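 P450-Glo proluciferin substrate with CYP2C9 enzyme; 10 min RT preincubation, then NADPH regeneration 1 h at 37C; luciferin detection reagent 20 min RT, luminescence in relative luminescence units.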

[18] = qHTS assay to identify small molecule agonists of the AP-1 signaling pathway - cell viability counter screen (AID 1159525; calls by dose curve; also: nearly all actives have a fitted effect of over 55% in size; also: potency is read from the fitted curve at half-maximal effect)
Procedure, shortened: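 Same-well cytotoxicity counter screen of the Tox21 10K library in ME-180 cells. The readout is ATP-dependent luminescence after 5 h compound treatment. Data are normalised to DMSO and tetra n-octyl ammonium bromide controls.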

[19] = qHTS assay to identify small molecule antagonists of the estrogen related receptor (ERR) signaling pathway from Tox21 library - cell viability counter screen (AID 1224834); also: nearly all actives have a fitted effect of over 30% in size; also: potency is read from the fitted curve at half-maximal effect
Procedure, shortened: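 In this quantitative HTS format, ERR cells receive compounds in DMSO and are incubated for 17.5 h at 37 C. Live-cell protease activity is then detected with CellTiter-Fluor.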

[20] = molecular target: Luciferin 4-monooxygenase (Photinus pyralis) (UniProt P08659); assay: qHTS assay to identify small molecule inhibitors of firefly luciferase (AID 1224835); also: series mostly up to about 120 µM; nearly all actives have a fitted effect of over 25% in size
Procedure, shortened: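 Biochemical qHTS: compounds run as interplate titrations against purified firefly enzyme, with D-luciferin and ATP each at its KM concentration. Light output recorded by CCD imaging.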

Sequence of Nuclear receptor subfamily 1 group I member 2 (Homo sapiens) (O75469 whole entry, looked up): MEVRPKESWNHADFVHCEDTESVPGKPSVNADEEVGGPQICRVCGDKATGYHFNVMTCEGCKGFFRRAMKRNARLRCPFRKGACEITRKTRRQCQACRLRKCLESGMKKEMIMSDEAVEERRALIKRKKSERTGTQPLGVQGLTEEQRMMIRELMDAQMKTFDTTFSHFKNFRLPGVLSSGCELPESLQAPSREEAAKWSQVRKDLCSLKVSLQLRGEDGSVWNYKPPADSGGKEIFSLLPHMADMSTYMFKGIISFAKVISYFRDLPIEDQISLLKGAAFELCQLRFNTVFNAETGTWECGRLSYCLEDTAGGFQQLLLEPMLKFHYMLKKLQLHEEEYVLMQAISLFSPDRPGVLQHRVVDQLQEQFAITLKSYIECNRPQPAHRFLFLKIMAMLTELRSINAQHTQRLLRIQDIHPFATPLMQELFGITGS
Sequence of Luciferin 4-monooxygenase (Photinus pyralis) (P08659 whole entry, looked up): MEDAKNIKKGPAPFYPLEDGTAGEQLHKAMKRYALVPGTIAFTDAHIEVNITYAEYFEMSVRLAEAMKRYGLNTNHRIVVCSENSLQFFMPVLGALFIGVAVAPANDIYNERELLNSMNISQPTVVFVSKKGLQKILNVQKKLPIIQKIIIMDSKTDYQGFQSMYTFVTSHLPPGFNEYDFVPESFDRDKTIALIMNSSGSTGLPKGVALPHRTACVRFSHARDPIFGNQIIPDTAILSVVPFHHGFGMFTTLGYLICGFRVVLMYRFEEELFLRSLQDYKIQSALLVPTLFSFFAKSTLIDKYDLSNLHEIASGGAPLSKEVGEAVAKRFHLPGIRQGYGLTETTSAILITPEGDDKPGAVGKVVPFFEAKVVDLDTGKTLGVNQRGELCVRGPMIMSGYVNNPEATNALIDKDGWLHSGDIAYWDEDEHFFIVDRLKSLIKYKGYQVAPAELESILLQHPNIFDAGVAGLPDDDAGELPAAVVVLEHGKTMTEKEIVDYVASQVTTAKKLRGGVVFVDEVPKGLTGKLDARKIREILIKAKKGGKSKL
Sequence of Retinoic acid receptor RXR-alpha (Homo sapiens) (P19793 whole entry, looked up): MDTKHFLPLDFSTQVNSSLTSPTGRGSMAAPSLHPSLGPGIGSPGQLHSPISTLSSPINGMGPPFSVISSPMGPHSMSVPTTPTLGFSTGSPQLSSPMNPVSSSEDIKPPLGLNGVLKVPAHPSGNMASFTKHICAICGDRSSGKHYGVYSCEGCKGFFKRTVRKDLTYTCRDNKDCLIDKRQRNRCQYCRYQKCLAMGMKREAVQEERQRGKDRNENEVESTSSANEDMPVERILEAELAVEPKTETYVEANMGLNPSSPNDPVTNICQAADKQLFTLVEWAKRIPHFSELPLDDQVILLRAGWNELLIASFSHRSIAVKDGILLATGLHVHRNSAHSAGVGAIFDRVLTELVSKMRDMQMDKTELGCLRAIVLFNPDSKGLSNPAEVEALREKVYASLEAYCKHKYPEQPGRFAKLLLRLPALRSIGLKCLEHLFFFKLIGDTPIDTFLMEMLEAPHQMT
Sequence of Cytochrome P450 2C9 (Homo sapiens) (P11712 whole entry, looked up): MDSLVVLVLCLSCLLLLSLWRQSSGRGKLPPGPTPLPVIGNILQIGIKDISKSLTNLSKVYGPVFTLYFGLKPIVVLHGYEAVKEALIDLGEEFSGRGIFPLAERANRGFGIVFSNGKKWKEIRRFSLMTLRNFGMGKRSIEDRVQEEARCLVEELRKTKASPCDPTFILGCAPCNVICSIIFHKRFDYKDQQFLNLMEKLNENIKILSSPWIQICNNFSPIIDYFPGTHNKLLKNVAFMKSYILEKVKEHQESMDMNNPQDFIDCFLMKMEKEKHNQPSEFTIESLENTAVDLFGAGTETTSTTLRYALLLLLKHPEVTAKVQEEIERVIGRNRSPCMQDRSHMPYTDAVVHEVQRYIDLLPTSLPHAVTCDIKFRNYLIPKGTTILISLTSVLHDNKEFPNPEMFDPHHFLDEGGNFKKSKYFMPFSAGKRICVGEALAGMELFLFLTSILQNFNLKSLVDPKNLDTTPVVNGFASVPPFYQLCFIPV
Sequence of Cytochrome P450 2C19 (Homo sapiens) (P33261 whole entry, looked up): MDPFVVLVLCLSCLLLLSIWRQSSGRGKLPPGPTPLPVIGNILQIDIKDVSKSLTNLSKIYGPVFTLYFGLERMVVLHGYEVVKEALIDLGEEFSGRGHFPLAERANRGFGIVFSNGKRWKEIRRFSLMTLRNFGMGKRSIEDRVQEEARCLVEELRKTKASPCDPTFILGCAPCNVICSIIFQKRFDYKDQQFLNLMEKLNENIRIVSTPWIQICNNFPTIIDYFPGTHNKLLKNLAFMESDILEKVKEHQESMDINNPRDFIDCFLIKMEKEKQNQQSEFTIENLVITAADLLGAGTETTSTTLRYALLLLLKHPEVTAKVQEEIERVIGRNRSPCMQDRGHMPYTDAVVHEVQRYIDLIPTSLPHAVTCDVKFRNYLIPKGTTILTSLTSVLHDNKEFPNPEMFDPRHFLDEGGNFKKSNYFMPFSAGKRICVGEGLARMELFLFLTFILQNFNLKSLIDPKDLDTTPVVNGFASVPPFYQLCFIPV

O=C1C(I)=CC(=C(c2cc(I)c(O)c(I)c2)c2ccccc2C(=O)O)C=C1I
Potency [1]: inactive | Potency [2]: inactive | Potency [3]: inactive | Potency [4]: inactive | Potency [5]: inactive | Potency [6]: inactive | Potency [7]: inactive | Potency [8]: inactive | Potency [9]: inactive | Potency [10]: inactive | Potency [11]: inactive | Potency [12]: inactive | Potency [13]: inactive | outcome [14]: inactive | Potency [15]: 11.9 µM (active) | Potency [16]: 13.8 µM (active) | Potency [17]: 3.89 µM (active)

ClC(Cl)=C(c1ccc(Cl)cc1)c1ccccc1Cl
Potency [18]: inactive | Potency [19]: inactive | Potency [20]: inactive | Potency [2]: inactive | Potency [3]: inactive | Potency [4]: inactive | Potency [9]: inactive | Potency [10]: inactive | Potency [11]: inactive | Potency [12]: inactive | Potency [13]: inactive | outcome [14]: inactive | Potency [15]: 30.6 µM (active) | Potency [16]: 6.33 µM (active) | Potency [17]: 25.2 µM (active)

O=C(Nc1ccccc1-c1ccc(Cl)cc1)c1cccnc1Cl
Potency [18]: inactive | Potency [2]: inactive | Potency [3]: inactive | Potency [4]: inactive | Potency [6]: 41.2 µM (active) | Potency [7]: 46.3 µM (active) | Potency [8]: 46.3 µM (active) | Potency [9]: inactive | Potency [10]: inactive | Potency [11]: inactive | Potency [12]: inactive | Potency [15]: 10.3 µM (active) | Potency [16]: 3.56 µM (active) | Potency [17]: inactive

Oc1c(I)cc(I)cc1I
Potency [18]: inactive | Potency [19]: inactive | Potency [20]: inactive | Potency [2]: inactive | Potency [3]: inactive | Potency [4]: inactive | Potency [5]: inactive | Potency [6]: inactive | Potency [7]: inactive | Potency [8]: inactive | Potency [9]: inactive | Potency [10]: inactive | Potency [11]: inactive | Potency [12]: inactive | Potency [13]: inactive | outcome [14]: inactive | Potency [17]: 56.4 µM (active)

CO/C=C(/C(=O)OC)c1ccccc1Oc1cc(Oc2ccccc2C#N)ncn1
Potency [19]: 20.6 µM (active) | Potency [20]: inactive | Potency [5]: 23.3 µM (active) | Potency [6]: inactive | Potency [7]: inactive | Potency [8]: inactive | Potency [11]: 58.1 µM (active) | Potency [12]: 21.7 µM (active) | Potency [13]: 34.7 µM (active) | Potency [15]: 0.686 µM (active) | Potency [16]: 2.39 µM (active) | Potency [17]: 7.45 µM (active)

Cc1c(N)cccc1[N+](=O)[O-]
Potency [1]: inactive

CC(C)(C)c1cc(C(C)(C)C)c(O)c(C(C)(C)C)c1
Potency [1]: 15.5 µM (active)

N#Cc1cc([N+](=O)[O-])ccc1N
Potency [18]: inactive | Potency [20]: inactive | Potency [4]: inactive | Potency [5]: inactive | Potency [6]: inactive | Potency [7]: inactive | Potency [8]: inactive | Potency [9]: inactive | outcome [14]: inactive | Potency [15]: inactive | Potency [17]: inactive

O=C(c1ccccc1)C(Cl)Cl
Potency [18]: inactive | Potency [19]: 61.1 µM (active) | Potency [20]: inactive | Potency [2]: 61.1 µM (active) | Potency [3]: 54.5 µM (active) | Potency [5]: 38.9 µM (active) | Potency [6]: inactive | Potency [8]: inactive | Potency [10]: 68.6 µM (active) | Potency [12]: inactive | Potency [13]: inactive | outcome [14]: inactive | Potency [16]: inactive

ClC1=C(Cl)[C@]2(Cl)[C@@H]3[C@@H](Cl)[C@H]4O[C@H]4[C@@H]3C1(Cl)C2(Cl)Cl
Potency [18]: 49 µM (active) | Potency [20]: inactive | Potency [2]: inactive | Potency [3]: inactive | Potency [10]: inactive | Potency [11]: inactive | Potency [12]: inactive | Potency [13]: inactive | outcome [14]: inactive | Potency [15]: 30.6 µM (active) | Potency [17]: 39.9 µM (active)
